Results published in PubChem BioAssay (NCI).
This is part of a sample that, as a whole, favours compounds with a hit. Of some 83,000 tested, about 20% had one in any assay.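 The endpoint reported here, percent growth, reads 100 for growth as untreated, 0 for no net growth and -100 for all cells dead.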 Active and inactive are the calls of the source. The calls were made as follows: active = growth percent below 10; inactive = the rest.

Experiments:
Assay in all cases: NCI-60 one-dose screen, 48 h (100 = growth as untreated, 0 = no growth, -100 = all killed)
Conditions in all cases: 10 µM unless noted
NCI-H23 lung = system: NCI-H23 lung
NCI-H226 lung = system: NCI-H226 lung
NCI-H322M lung = system: NCI-H322M lung
HOP-62 NSCLC = system: HOP-62 NSCLC
NCI-H460 lung = system: NCI-H460 lung
HOP-92 NSCLC = system: HOP-92 NSCLC
NCI-H522 lung = system: NCI-H522 lung
A549/ATCC NSCLC = system: A549/ATCC NSCLC
786-0 renal = system: 786-0 renal
COLO 205 colon = system: COLO 205 colon

Measured: growth

C=C1[C@@H](O)C[C@H]2C(C)(C)C[C@H](Cl)C[C@]2(C)[C@H]1C[C@H](O)[C@H]1CC(=O)NC1=O
active: NCI-H23 lung -36.2% | NCI-H226 lung -25.8% | NCI-H322M lung -8.41% | HOP-62 NSCLC -38.4% | NCI-H460 lung -11.5% | HOP-92 NSCLC -13.5% | NCI-H522 lung -36.8% | A549/ATCC NSCLC -14.1% | 786-0 renal -33.2% | COLO 205 colon -62.5%

CC(=O)O[C@]1(C)C[C@H](O)[C@]2(O)C=CO[C@H](O[C@@H]3O[C@H](CO)[C@@H](O)[C@H](O)[C@H]3O)[C@@H]21
inactive: NCI-H23 lung 99.3% | NCI-H226 lung 96.7% | NCI-H322M lung 101% | HOP-62 NSCLC 95.2% | NCI-H460 lung 110% | HOP-92 NSCLC 129% | NCI-H522 lung 95.4% | A549/ATCC NSCLC 105% | 786-0 renal 93.2% | COLO 205 colon 108%

CCN(CC)c1cc2oc3cc(N)cc(=N)c-3nc2cc1C
inactive: NCI-H23 lung 13.9% | NCI-H226 lung 84.9% | NCI-H322M lung 91.7% | HOP-62 NSCLC 65.3% | NCI-H460 lung 74.6% | HOP-92 NSCLC 82.1% | NCI-H522 lung 43.4% | A549/ATCC NSCLC 26.1% | 786-0 renal 62.6% | COLO 205 colon 20.8%

Cn1cnc2c(F)c(Nc3ccc(Br)cc3Cl)c(C(=O)NOCCO)cc21
inactive: NCI-H23 lung 25.7% | NCI-H226 lung 55.3% | NCI-H322M lung 11.2% | HOP-62 NSCLC 28.6% | NCI-H460 lung 60.2% | NCI-H522 lung 44.4% | A549/ATCC NSCLC 35.8% | 786-0 renal 71.1%
active: HOP-92 NSCLC -0.548% | COLO 205 colon -3.79%

Nc1cc(C(F)(F)F)c(-c2cc(N3CCOCC3)nc(N3CCOCC3)n2)cn1
active: NCI-H23 lung -11.8% | NCI-H226 lung -10.6% | NCI-H322M lung -18.3% | HOP-62 NSCLC -40.8% | NCI-H460 lung -12.9% | HOP-92 NSCLC -42.2% | NCI-H522 lung -51.7% | A549/ATCC NSCLC -44.8% | 786-0 renal -9.19% | COLO 205 colon -61.3%

CSc1nc2ncncc2[nH]1
inactive: NCI-H23 lung 101% | NCI-H226 lung 92.5% | NCI-H322M lung 102% | HOP-62 NSCLC 82.5% | NCI-H460 lung 110% | HOP-92 NSCLC 153% | NCI-H522 lung 101% | A549/ATCC NSCLC 103% | 786-0 renal 93.9% | COLO 205 colon 120%

CCS(=O)(=O)N1CCN(c2ccc(Nc3ncc(C(N)=O)c(NC4CC4)n3)cc2)CC1
active: COLO 205 colon 1.91%
inactive: NCI-H23 lung 75.9% | NCI-H226 lung 73.1% | NCI-H322M lung 79.4% | HOP-62 NSCLC 59.3% | NCI-H460 lung 60.3% | HOP-92 NSCLC 87.4% | NCI-H522 lung 59.2% | A549/ATCC NSCLC 62.2% | 786-0 renal 89%

CN1C/C=C\CCOc2cccc(c2)-c2ccnc(n2)Nc2cccc(c2)C1
active: NCI-H23 lung -56.6% | NCI-H226 lung -33.7% | NCI-H322M lung -17.7% | HOP-62 NSCLC -44.5% | NCI-H460 lung -73.6% | HOP-92 NSCLC -15.5% | NCI-H522 lung -70.1% | A549/ATCC NSCLC -50.1% | 786-0 renal -85.9% | COLO 205 colon -81.6%

CNC(=O)c1cc(Oc2cccc3nc(Nc4ccc(Oc5ccccc5)cc4)ccc23)ccn1
inactive: NCI-H23 lung 78% | NCI-H226 lung 66% | NCI-H322M lung 99.9% | HOP-62 NSCLC 92% | NCI-H460 lung 61.9% | HOP-92 NSCLC 71.2% | NCI-H522 lung 62.7% | A549/ATCC NSCLC 58.3% | 786-0 renal 72.5% | COLO 205 colon 46%

O=C(NO)c1ccc(Cn2c(=O)n(CCc3ccccc3)c(=O)c3ccccc32)cc1
active: NCI-H23 lung 8.96% | COLO 205 colon 4.15%
inactive: NCI-H226 lung 48.1% | NCI-H322M lung 43.7% | HOP-62 NSCLC 31.1% | NCI-H460 lung 25.2% | HOP-92 NSCLC 66.8% | NCI-H522 lung 29.9% | A549/ATCC NSCLC 33.6% | 786-0 renal 45%

O=c1[nH]c(N2CCOCC2)nc2scc(-c3ccccc3)c12
inactive: NCI-H23 lung 87.2% | NCI-H226 lung 97.2% | NCI-H322M lung 95% | HOP-62 NSCLC 91.3% | NCI-H460 lung 110% | HOP-92 NSCLC 79.7% | NCI-H522 lung 77% | A549/ATCC NSCLC 86.8% | 786-0 renal 95.2% | COLO 205 colon 101%

O=C(Cn1cncn1)Nc1ccc(-c2nc3ccccc3s2)cc1
inactive: NCI-H23 lung 87.5% | NCI-H226 lung 75% | NCI-H322M lung 101% | HOP-62 NSCLC 102% | NCI-H460 lung 97% | HOP-92 NSCLC 93.5% | NCI-H522 lung 87.5% | A549/ATCC NSCLC 88.1% | 786-0 renal 95.6% | COLO 205 colon 107%

CNC(=O)c1ccccc1Nc1nc(Nc2ccc3c(c2OC)CCC[C@H](N2CCN(CCO)CC2)C3)ncc1Cl
inactive: NCI-H23 lung 16.3% | NCI-H226 lung 28.6%
active: NCI-H322M lung 5.21% | HOP-62 NSCLC -48.7% | NCI-H460 lung 0.445% | HOP-92 NSCLC -30.7% | NCI-H522 lung -47.9% | A549/ATCC NSCLC -31.7% | 786-0 renal -66.1% | COLO 205 colon -64.7%

CN1CC[C@H](c2c(O)cc(O)c3c(=O)cc(-c4ccccc4Cl)oc23)[C@H](O)C1
active: NCI-H23 lung -17.3% | NCI-H226 lung 3.69% | NCI-H322M lung -5.32% | HOP-62 NSCLC -17.2% | NCI-H460 lung 3.22% | HOP-92 NSCLC -6.87% | NCI-H522 lung -23.9% | A549/ATCC NSCLC 5.9% | 786-0 renal 7.41% | COLO 205 colon -55%

COc1cnc2c(c1)C(=O)c1c-2n(CCCNC2=NCCS2)c(=O)c2cc(Cl)ccc12
inactive: NCI-H226 lung 46.9% | HOP-92 NSCLC 77.6%
active: NCI-H23 lung -52.4% | NCI-H322M lung -43.9% | HOP-62 NSCLC -78.9% | NCI-H460 lung -80.3% | NCI-H522 lung -64.7% | A549/ATCC NSCLC -89.6% | 786-0 renal -96.7% | COLO 205 colon -74.3%

CC(=O)OCCC/C(=C\c1ccc2ccccc2c1)[N+](=O)[O-]
active: NCI-H23 lung -42.3% | NCI-H226 lung -23% | HOP-62 NSCLC -27.5% | HOP-92 NSCLC -90.5% | NCI-H522 lung -80.3% | A549/ATCC NSCLC -72.3% | 786-0 renal -93.4% | COLO 205 colon -77.9%
inactive: NCI-H322M lung 83.2% | NCI-H460 lung 64.3%

C[C@@H](Nc1cc(F)cc(F)c1)c1cc(C(=O)N(C)C)cc2c(=O)cc(N3CCOCC3)oc12
inactive: NCI-H23 lung 76.6% | NCI-H226 lung 83.7% | NCI-H322M lung 31.5% | HOP-62 NSCLC 59.3% | NCI-H460 lung 43.1% | HOP-92 NSCLC 27.3% | NCI-H522 lung 59.7% | A549/ATCC NSCLC 34.9% | 786-0 renal 12.7% | COLO 205 colon 46.6%

CS(=O)(=O)CCNCc1ccc(-c2ccc3ncnc(Nc4ccc(OCc5cccc(F)c5)c(Cl)c4)c3c2)o1
inactive: NCI-H23 lung 25.9% | NCI-H226 lung 54.7% | NCI-H322M lung 13.8% | HOP-62 NSCLC 19.2%
active: NCI-H460 lung -58% | HOP-92 NSCLC -1.7% | NCI-H522 lung -44.5% | A549/ATCC NSCLC -39.4% | 786-0 renal -63.7% | COLO 205 colon -27.2%

CNC(=O)c1cccc2cc(Oc3ccnc4cc(OCC5(N)CC5)c(OC)cc34)ccc12
inactive: NCI-H23 lung 63.9% | NCI-H226 lung 47.1% | NCI-H322M lung 74.3% | HOP-62 NSCLC 51.7% | NCI-H460 lung 56% | HOP-92 NSCLC 64.6% | NCI-H522 lung 46.3% | A549/ATCC NSCLC 57.4% | 786-0 renal 76.8% | COLO 205 colon 58%

O=C(Nc1ccc(-c2ccnc(Nc3ccc(N4CCOCC4)cc3)n2)cc1)[C@@H]1CCCN1
inactive: NCI-H23 lung 65.6% | NCI-H226 lung 48.6% | NCI-H322M lung 67.6% | HOP-62 NSCLC 33.6% | NCI-H460 lung 50.7% | HOP-92 NSCLC 50.2% | NCI-H522 lung 48.3% | A549/ATCC NSCLC 45% | 786-0 renal 40.3% | COLO 205 colon 44.6%

CCCCOc1nc2cc(Cl)ccc2cc1/C=C/c1cc(/C=C/c2cc3ccc(Cl)cc3nc2OCCCC)n(-c2ccccc2)n1
inactive: NCI-H23 lung 83.3% | NCI-H226 lung 75.1% | NCI-H322M lung 92.5% | HOP-62 NSCLC 32.3% | NCI-H460 lung 98.3% | HOP-92 NSCLC 76.8% | NCI-H522 lung 61% | A549/ATCC NSCLC 75.4% | 786-0 renal 64% | COLO 205 colon 88.3%

Oc1ccc(/C=N/Nc2nnc(N/N=C/c3ccc(O)cc3O)c3ccccc23)c(O)c1
active: NCI-H23 lung -58.7% | NCI-H226 lung -39.5% | NCI-H322M lung -0.934% | HOP-62 NSCLC -31.6% | NCI-H460 lung -34.1% | HOP-92 NSCLC -35.8% | NCI-H522 lung -45.4% | A549/ATCC NSCLC -58% | 786-0 renal -3.79% | COLO 205 colon -23.8%

C[C@@H](N)c1ccc(C(=O)Nc2ccnc3[nH]ccc23)cc1
inactive: NCI-H23 lung 45% | NCI-H226 lung 51% | NCI-H322M lung 41.5% | HOP-62 NSCLC 13.9% | NCI-H460 lung 47.9% | HOP-92 NSCLC 55.6% | NCI-H522 lung 11% | A549/ATCC NSCLC 14.8% | 786-0 renal 33.2%
active: COLO 205 colon 5.34%

CCN(CCO)CCCOc1ccc2c(Nc3cc(CC(=O)Nc4cccc(F)c4)[nH]n3)ncnc2c1
active: COLO 205 colon -35.6%
inactive: NCI-H23 lung 29.2% | NCI-H226 lung 63.9% | NCI-H322M lung 14.4% | HOP-62 NSCLC 35.7% | NCI-H460 lung 22.6% | HOP-92 NSCLC 23.2% | NCI-H522 lung 22.9% | A549/ATCC NSCLC 23.9% | 786-0 renal 66.1%

O=C1C=CC2(NN=C(c3ccccc3)N2c2ccccc2)c2cccc(O)c21 (stereo not given)
inactive: NCI-H226 lung 51.9% | NCI-H322M lung 83.9% | HOP-62 NSCLC 21.5% | NCI-H460 lung 34.1% | HOP-92 NSCLC 117% | NCI-H522 lung 28.7% | A549/ATCC NSCLC 14.8% | 786-0 renal 102% | COLO 205 colon 80.8%
active: NCI-H23 lung 9.65%

O=C1OCC2=C1C(c1cccc(F)c1)c1cc3c(cc1N2CCO)OCCO3 (stereo not given)
inactive: NCI-H23 lung 25.4% | NCI-H226 lung 26.2% | NCI-H322M lung 45.3% | HOP-62 NSCLC 30.5% | HOP-92 NSCLC 66.6% | NCI-H522 lung 17.1% | A549/ATCC NSCLC 18.1% | 786-0 renal 26.4%
active: NCI-H460 lung 9.42% | COLO 205 colon -5.04%
